Some test systems named below: NCI-H23 lung; NCI-H226 lung; NCI-H322M lung; HOP-62 NSCLC; NCI-H460 lung; HOP-92 NSCLC; NCI-H522 lung; A549/ATCC NSCLC; 786-0 renal; COLO 205 colon.
Holding throughout (test): NCI-60 one-dose screen, 48 h (100 = growth as untreated, 0 = no growth, -100 = all killed)
What all share (details): 10 µM unless noted

SMILES strings stand for the structures. This is part of a sample that, as a whole, favours compounds with a hit. Of some 83,000 tested, about 20% had one in any assay.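 Results are percent growth after 48 hours of single-concentration exposure. 100 means growth as in untreated cells, lower positive values show inhibition; negative values down to -100 show cell death.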 A number with no mark means an inactive call. The source made the active and inactive calls. How the source made its calls: active means growth percent below 10; inactive means the rest.

With `CC1=CC(=NN=c2cc(C)n([O-])c(C)c2)C=C(C)[N+]1=O`, the growth is 95.5% in the experiment with NCI-H23 lung; 64.2% in the experiment with NCI-H226 lung; 114% in the experiment on NCI-H322M lung; 79.6% in the experiment with HOP-62 NSCLC; 102% in the experiment on NCI-H460 lung; 93.2% with HOP-92 NSCLC. For the same compound, the growth in the experiment on NCI-H522 lung is 67.6%; in the experiment on A549/ATCC NSCLC, 87.4%; with 786-0 renal, 79.3%; in the experiment on COLO 205 colon, 29.8%.
With `O=C1c2cc3c(cc2-c2c1c1ccc(F)cc1c(=O)n2C[C@H](O)[C@H](O)[C@H](O)CO)OCO3`, the growth was -49.4% (active) with NCI-H23 lung; -34.7% (active) in the experiment on NCI-H226 lung; 8.49% (active) with NCI-H322M lung; -23.1% (active) with HOP-62 NSCLC; 1% (active) in the experiment on NCI-H460 lung; -7.34% (active) with HOP-92 NSCLC. Also, the growth in the experiment on NCI-H522 lung was -24.6% (active); with A549/ATCC NSCLC it was -45.1% (active); in the experiment with 786-0 renal, 0.283% (active); with COLO 205 colon it was -30.9% (active).
For `O=C1NC(=Nc2ccc(O)cc2)S/C1=C\c1cccc(Cl)c1`, the growth in the experiment on NCI-H23 lung is 88.2%; in the experiment with NCI-H226 lung it was 102%; with NCI-H322M lung, 83.7%; in the experiment on HOP-62 NSCLC, 76.1%; in the experiment with NCI-H460 lung it was 86.3%; in the experiment on HOP-92 NSCLC it was 72.5%. The growth in the experiment on NCI-H522 lung was 76.3%; in the experiment with A549/ATCC NSCLC it was 54.9%; in the experiment with 786-0 renal, 67.1%; in the experiment on COLO 205 colon it was 102%.
Turning to `CC(=O)OCCC/C(=C/c1cc2ccccc2c2ccccc12)[N+](=O)[O-]`, the growth was -76.5% (active) with NCI-H23 lung; -51.6% (active) with NCI-H226 lung; 58.2% with NCI-H322M lung; -61.3% (active) in the experiment on HOP-62 NSCLC; -18.5% (active) in the experiment on NCI-H460 lung; -76% (active) in the experiment on HOP-92 NSCLC. For the same compound, the growth was -59.9% (active) with NCI-H522 lung, -94.6% (active) with A549/ATCC NSCLC, -89.5% (active) in the experiment on 786-0 renal and -85.9% (active) with COLO 205 colon.
For the compound `O=C1/C(=C/c2ccc(Cl)cc2)SC(=S)N1CCc1ccc(O)cc1`, the growth with NCI-H23 lung is 89.7%; in the experiment with NCI-H226 lung it was 96.1%; with NCI-H322M lung, 99.3%; in the experiment with HOP-62 NSCLC, 99.9%; with NCI-H460 lung it was 99.3%; with HOP-92 NSCLC, 73.7%. Besides, the growth with NCI-H522 lung is -30% (active); in the experiment with A549/ATCC NSCLC it was 87%; with 786-0 renal, 78.6%; in the experiment on COLO 205 colon it was 110%.
Take `Cc1cc(Nc2ccc(C)c(Cl)c2)n2nc(C(F)(F)F)nc2n1`: the growth in the experiment on NCI-H23 lung was 63.6%; in the experiment with NCI-H226 lung, 21.3%; with NCI-H322M lung, 93.3%; in the experiment on HOP-62 NSCLC, -17.2% (active); in the experiment on NCI-H460 lung, 69%; in the experiment on HOP-92 NSCLC, -9.25% (active). The growth was 36.2% in the experiment with NCI-H522 lung, 42.5% in the experiment on A549/ATCC NSCLC, -46.2% (active) with 786-0 renal and 38.3% in the experiment with COLO 205 colon.
With `O=C1/C(=C/c2ccc3c(c2)OCO3)SC(=S)N1CCc1ccc(O)cc1`, the growth with NCI-H23 lung was 94.1%; in the experiment with NCI-H226 lung, 102%; in the experiment on NCI-H322M lung, 97.3%; with HOP-62 NSCLC it was 102%; in the experiment on NCI-H460 lung it was 102%; in the experiment on HOP-92 NSCLC, 72%. Besides, the growth in the experiment with NCI-H522 lung was 48.2%; with A549/ATCC NSCLC it was 93.5%; in the experiment on 786-0 renal it was 75.2%; with COLO 205 colon it was 116%.
With `COc1ccc2c(c1)CC/C(=C\c1cncc(Br)c1)C2=O`, the growth in the experiment with NCI-H23 lung is 92.7%; with NCI-H226 lung, 111%; in the experiment on NCI-H322M lung, 106%; in the experiment with HOP-62 NSCLC it was 90%; with NCI-H460 lung it was 103%; with HOP-92 NSCLC it was 84.4%. Also, the growth is 55.7% with NCI-H522 lung, 95.3% with A549/ATCC NSCLC, 92.7% in the experiment on 786-0 renal and 106% in the experiment on COLO 205 colon.
Regarding `COc1cc(-c2nc3ccccc3[nH]2)ccc1OCC(=O)N=Nc1c(O)[nH]c2ccc(Cl)cc12`, the growth is -42.4% (active) in the experiment on NCI-H23 lung; 103% with NCI-H226 lung; -7.85% (active) with NCI-H322M lung; -61.5% (active) in the experiment with HOP-62 NSCLC; -75.8% (active) with NCI-H460 lung; -36.2% (active) in the experiment on HOP-92 NSCLC. The growth in the experiment on NCI-H522 lung was -43.4% (active); with A549/ATCC NSCLC, 35.6%; with 786-0 renal, -79.9% (active); in the experiment on COLO 205 colon, -48.5% (active).
For the compound `O=C1Nc2c(ccc(Cl)c2Cl)/C1=C\c1ccc(C(F)(F)F)cc1`, the growth in the experiment on NCI-H23 lung is 68.8%; in the experiment with NCI-H226 lung, 59.1%; with NCI-H322M lung it was 75.5%; in the experiment on HOP-62 NSCLC, 87.3%; in the experiment with NCI-H460 lung, 89.7%; in the experiment with HOP-92 NSCLC, 57.8%. In addition, the growth in the experiment on NCI-H522 lung was 76.4%; in the experiment with A549/ATCC NSCLC, 84.1%; in the experiment with 786-0 renal, 90.7%; with COLO 205 colon, 100%.
As for `NC(=NC1C2CC3CC(C2)CC1C3)Nc1ccc(I)cc1` (stereo not given), the growth was 15.4% in the experiment on NCI-H23 lung; 84.7% with NCI-H226 lung; 15.7% in the experiment with NCI-H322M lung; 12.9% in the experiment on HOP-62 NSCLC; 55.2% with NCI-H460 lung; 31.1% with HOP-92 NSCLC. Besides, the growth was 42.4% in the experiment with NCI-H522 lung, 26.1% in the experiment with A549/ATCC NSCLC, 61% with 786-0 renal and -70.3% (active) in the experiment on COLO 205 colon.
Turning to `O=C(/C=C/c1ccc(C(F)(F)F)cc1)Nc1ccc(C=C2c3ccccc3C(=O)c3ccccc32)cc1`, the growth is 49.2% in the experiment with NCI-H23 lung; 67.8% in the experiment with NCI-H226 lung; 97.3% in the experiment with NCI-H322M lung; 78.8% in the experiment with HOP-62 NSCLC; 62.3% in the experiment with NCI-H460 lung; 55.6% with HOP-92 NSCLC. In addition, the growth is 20.8% in the experiment with NCI-H522 lung, 44.6% in the experiment on A549/ATCC NSCLC, 62.1% with 786-0 renal and 66.5% in the experiment with COLO 205 colon.
Take `CCN(CC)CCCCNc1c2ccc(Cl)cc2nc2ccc(OC)cc12`: the growth in the experiment on NCI-H23 lung is -42.8% (active); in the experiment with NCI-H226 lung it was -53.7% (active); in the experiment with NCI-H322M lung it was -30.4% (active); in the experiment with HOP-62 NSCLC it was 2.75% (active); in the experiment on NCI-H460 lung, -23.8% (active); in the experiment with HOP-92 NSCLC, -30.7% (active). Further, the growth with NCI-H522 lung was -37.4% (active); in the experiment with A549/ATCC NSCLC, 9.02% (active); in the experiment with 786-0 renal it was -16.6% (active); in the experiment on COLO 205 colon, -52% (active).
For the compound `O=C1/C(=C/C(Cl)=C/c2ccccc2)SC(=S)N1CCc1ccc(O)cc1`, the growth in the experiment with NCI-H23 lung was -18.1% (active); in the experiment on NCI-H226 lung it was 55.7%; in the experiment on NCI-H322M lung it was 44%; with HOP-62 NSCLC, -6.2% (active); in the experiment with NCI-H460 lung, 0.138% (active); with HOP-92 NSCLC, -1.85% (active). In addition, the growth was -7.91% (active) in the experiment with NCI-H522 lung, -5.56% (active) with A549/ATCC NSCLC, -47% (active) with 786-0 renal and -9.3% (active) in the experiment on COLO 205 colon.

For the origin of these results see PubChem BioAssay (NCI).
